PubChem BioAssay (NCATS)
Results filed as inconclusive are left out. A number with no mark means an inactive call. The source made the active and inactive calls. Calls come from the whole dose curve; as a rule, active = well fitted inhibition curve with a large enough effect; inconclusive = small, poorly fitted or top-dose-only effect; inactive = no such curve, though single readings can be large or run the other way.

Each compound was assayed on Zika virus NS2B-NS3 protease (unlinked complex) (assay: Primary screen GU Rhodamine qHTS for Zika virus inhibitors: Unlinked NS2B-NS3 protease assay (AID 1347159; note: nearly all actives have a fitted effect of over 60% in size)). Conditions: Recombinant ZIKV NS2B-NS3 protease, Rhodamine110 substrate fluorescence; series mostly up to 107 µM; activity change, negative = inhibition: at the top concentration.
Summary of the method: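 Percent inhibition came from the 15-min rise in Rhodamine110 fluorescence (1.5 microM substrate, ~15% conversion), normalized to no-inhibitor and no-enzyme wells and Hill-fitted. Unlinked protease, 25 nM, pH 8.0 Tris buffer; compounds up to 114 microM, 15-min preincubation.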
% is set by controls: 0 for no effect and ±100 for the full control effect; potency is the fitted concentration of half-maximal effect.

First: C=C1CCC(OC(C)=O)C2(C)CC3(O)OC(=O)C(C)=C3CC12 (centres undefined)
Second: C[C@H]1C[C@H]2[C@@H]3CCC4=CC(=O)C=C[C@]4(C)[C@@]3(F)[C@@H](O)C[C@]2(C)[C@@]1(O)C(=O)COP(=O)(O)O
The “activity change, negative = inhibition” value of the first is higher: 13.8% for the first, 0% for the second.

Going from `O=C(Nc1cccnn1)N1CCC(=Cc2cccc(Oc3ccc(C(F)(F)F)cn3)c2)CC1` to `Cc1nn(C)c2c1C(c1ccc(C(F)(F)F)cc1)C(C#N)=C(N)O2` (centres undefined), the “activity change, negative = inhibition” value rises from -15.2% to -1.07%.

Compared with `CC(C)(C)c1cc(CN2CCN(CC(O)c3ccc(Cl)cc3)CC2)cc(C(C)(C)C)c1O` (centres undefined), `Cc1cn2c(N)c(Cl)cc(C(=O)NCC3CCN(CC(C)C)CC3)c2n1` is lower in “activity change, negative = inhibition” value: 25.2% for the first, -22.9% for the second.

Compared with `Cc1c(N2C(=O)c3ccc(C(=O)O)cc3C2=O)c(=O)n(-c2ccccc2)n1C`, `COc1ccccc1CC(C(=O)O)N(C)C(=O)c1ccccc1` (centres undefined) is lower in “activity change, negative = inhibition” value: 0% for the first, -18.9% for the second.

Going from `CCOC(=O)N1CCC(NCCNC(=O)c2ccccc2C)CC1` to `COCCCNCC1COc2ccccc2O1` (centres undefined), the “activity change, negative = inhibition” value rises from -5.93% to -0.836%.

First: Cc1ncc([N+](=O)[O-])n1CC(O)CN1CCOCC1 (centres undefined)
Second: Cn1c(=O)cc(N2CCCC(N)C2)n(Cc2ccccc2C#N)c1=O (centres undefined)
The “activity change, negative = inhibition” value of the first is higher: 17.7% for the first, -1.2% for the second.

First: CC1(C)OC(=O)C(OCC2CC2)=C1c1ccc(S(C)(=O)=O)cc1
Second: Oc1ccc([C@H]2COc3cc(O)ccc3C2)cc1
The “activity change, negative = inhibition” value of the first is lower: -23.4% for the first, -8.03% for the second.

First: CC[C@H]1OC(=O)C[C@@H](O)[C@H](C)[C@@H](O[C@@H]2O[C@H](C)[C@@H](O)[C@H](N(C)C)[C@H]2O)[C@@H](CCN2C[C@H](C)C[C@H](C)C2)C[C@@H](C)C(=O)/C=C/C(C)=C/[C@@H]1CO[C@@H]1O[C@H](C)[C@@H](O)[C@@H](OC)[C@H]1OC
Second: CC12CCC3c4ccc(O)cc4CCC3C1CCC2OC1OC(C(=O)O)C(O)C(O)C1O (centres undefined)
The “activity change, negative = inhibition” value of the first is lower: -6.95% for the first, 18% for the second.

Compared with `O=c1ccn([C@@H]2O[C@H](CO)[C@@H](O)[C@H]2O)c(=O)[nH]1`, `O=c1ccn(C2OC(CO)C(O)C2O)c(=O)[nH]1` (centres undefined) is lower in “activity change, negative = inhibition” value: 17.2% for the first, 4.52% for the second.

First: CC1=C2C(=O)C=C(CO)[C@@H]2[C@H]2OC(=O)[C@H](C)[C@@H]2[C@@H](O)C1
Second: COc1ccc2c(c1)OC[C@]1(O)c3cc4c(cc3O[C@H]21)OCO4
The “activity change, negative = inhibition” value of the first is lower: -15.1% for the first, 0.148% for the second.

In the case of `CCNC(=O)[C@H]1O[C@H](n2cnc3c(NCC(c4ccccc4)c4ccccc4)nc(C(=O)NCCNC(=O)NC4CCN(c5ccccn5)CC4)nc32)[C@H](O)[C@@H]1O`, the “activity change, negative = inhibition” value is reported as -10.6%.

Going from `CO[C@@]12CC3[C@@H]([C@@H](O)[C@@H](OC(C)=O)C4[C@](C)(COC(C)=O)CCC[C@]34C)[C@@H](C)C1=CC(=O)O2` (some centres undefined) to `C=C(C)C(=O)O[C@H]1C[C@@](C)(OC(C)=O)[C@@]2(O)CC[C@@](C)(O)[C@H](OC(C)=O)[C@@]23OC(=O)C(COC)=C13`, the “activity change, negative = inhibition” value falls from 22% [at 57.1 µM] to 21% [at 57.1 µM].

Compared with `C[C@@H]1CCC2C(C)(C)[C@H](O)CC[C@]2(C)[C@@]12Cc1c(O)cc3c(c1O2)CN(CCO)C3=O` (some centres undefined), `CC(=O)[C@@H]1CC[C@]2(C(=O)O)CC[C@]3(C)C(CCC4[C@@]5(C)CC[C@H](O)C(C)(C)C5CC[C@]43C)C12` (some centres undefined) is lower in “activity change, negative = inhibition” value: -9.37% [at 57.1 µM] for the first, -17.9% [at 57.1 µM] for the second.

Going from `COc1cc(C2OCC3C(c4ccc(OC5OC(CO)C(O)C(O)C5O)c(OC)c4)OCC23)ccc1O` (centres undefined) to `COc1cc(C2Oc3c(O)cc(CCCO)cc3C2CO)ccc1O[C@H]1O[C@H](C)[C@@H](O)[C@H](O)[C@@H]1O` (some centres undefined), the “activity change, negative = inhibition” value rises from 7.69% [at 57.1 µM] to 22.2% [at 57.1 µM].

Going from `CCC(C)(O)C(O)C(=O)OCc1ccc(O[C@@H]2O[C@H](CO)[C@@H](O)[C@H](O)[C@H]2O)cc1` (some centres undefined) to `CC(=O)O[C@H]1[C@H](Oc2ccccc2COC(=O)C2(O)C=CCCC2=O)O[C@H](CO)[C@@H](O)[C@@H]1O` (some centres undefined), the “activity change, negative = inhibition” value falls from 7.59% [at 57.1 µM] to 4.51% [at 57.1 µM].

Compared with `CC(=O)OC1C(O)CC(O[C@@H]2O[C@H](CO)[C@@H](O)[C@H](O)[C@H]2O)C2CCC3C(=O)OC(c4ccoc4)CC3(C)C21` (some centres undefined), `C=C1C(O[C@@H]2O[C@H](CO)[C@@H](O)[C@H](O)[C@@H]2O)CC2C(C)(C)C(O)CCC2(C)C1CC/C(C)=C\CO` (some centres undefined) is lower in “activity change, negative = inhibition” value: 15.7% [at 57.1 µM] for the first, -6.16% [at 57.1 µM] for the second.

Compared with `CC1CCC2(C(=O)OC3OC(COC4OC(CO)C(O)C(O)C4O)C(O)C(O)C3O)CCC3(C)C(=CCC4C5(C)CCC(O)C(C)(C(=O)O)C5CCC43C)C2C1(C)O` (centres undefined), `COC(=O)[C@@]1(C)CC[C@]2(C(=O)O[C@@H]3O[C@H](CO)[C@@H](O)[C@H](O)[C@H]3O)CC[C@]3(C)C(=CCC4[C@@]5(C)CC[C@H](O[C@@H]6O[C@H](C(=O)O)[C@@H](O)[C@H](O)[C@H]6O)C(C)(C)C5CC[C@]43C)[C@@H]2C1` (some centres undefined) is lower in “activity change, negative = inhibition” value: -8.98% [at 32.5 µM] for the first, -9.24% [at 32.5 µM] for the second.

Going from `CC1=C(C)C(=O)OC(C(C)C2C(O)CC3C4C5OC5C5(O)CC(OC6OC(CO)C(O)C(O)C6O)CC(O)C5(C)C4CCC32C)C1` (centres undefined) to `CC1(CO)CC[C@]2(C(=O)O[C@@H]3O[C@H](CO)[C@@H](O)[C@H](O)[C@H]3O)CC[C@]3(C)C(=CCC4[C@@]5(C)C[C@H](O)[C@H](O[C@@H]6OC[C@@H](O)[C@H](O)[C@H]6O)[C@@](C)(CO)C5CC[C@]43C)C2C1` (some centres undefined), the “activity change, negative = inhibition” value falls from 19.8% [at 32.5 µM] to 14.6% [at 32.5 µM].

`C[C@@H]1O[C@@H](O[C@@H]2[C@@H](O)[C@@H](O)[C@H](O[C@@H]3[C@@H](O)[C@@H](O[C@]4(CO)O[C@H](CO)[C@@H](O)[C@@H]4OC(=O)/C=C/c4ccc(O)cc4)O[C@H](CO)[C@H]3OC(=O)/C=C/c3ccc(O)cc3)O[C@H]2C)[C@H](O)[C@H](O)[C@H]1O` was tested, and the “activity change, negative = inhibition” value was 15.7% [at 32.5 µM].

For `C/C=C/C=C/C=C/C(=O)O[C@@H]1[C@@H](OC)C2=C(C(=O)N(C(C)C(=O)O)C2)[C@@]2(C)CCCC(C)(C)[C@H]12` (some centres undefined), the Potency was 7.94 µM (active).
For `CC/C=C\C[C@H]1C(=O)C=C[C@@H]1CCCCCCCC(=O)O`, the Potency was 35.5 µM (active).
With `CC1=CCC2C(C)(CO)CCCC2(CO)C1CO` (centres undefined) the Potency was 15.8 µM (active).
